Screening results: PubChem, National Center for Advancing Translational Sciences (NCATS)
KB-V1 MDR tox: kills drug-selected multidrug resistant KB-V1 cells; KB-V1 MDR cells viability, CellTiter-Glo, 72 h; Potency, µM (titrated, usually from 46.1 µM), most hits filed as cytotoxic; actives 3.4% (n = 400,000); AID 1347076; also: nearly all actives have a fitted effect of over 60% in size
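Readout: CellTiter-Glo luminescence, 10 min after addition. Cells: KB-V1 MDR subline, 72 h at 37 degrees C with compound. Analysis: corrected, normalized data fitted to concentration-effect curves.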
KB-3-1 cytotox: kills parental KB-3-1 adenocarcinoma cells. KB-3-1 viability, CellTiter-Glo ATP luminescence, 72 h. Potency, µM (titrated, usually from 46.1 µM), usual class: cytotoxic. actives 1.4% (n = 400,000); also: nearly all actives have a fitted effect of over 60% in size
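72 h, 37 °C compound treatment of KB-3-1 parental cells; CellTiter-Glo added, 10 min, luminescence read. Data corrected against DMSO-only plates and normalized before curve fitting.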
SW480 rerep: DNA re-replication induction in SW480 cells; SW480 DNA re-replication, Hoechst DNA content imaging, 48 h; Potency, µM (series often up to 46.1 µM), actives largely listed as activators; actives 1.8% (n = 340,000); AID 624297; also: nearly all actives have a fitted effect of over 55% in size
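Compounds, transferred as 23 nL by pin tool, were incubated with cells for 48 hr; DNA content per nucleus was then quantified by Hoechst staining and fluorescence plate imaging.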
MCF10A rerep: inducers of DNA re-replication in MCF 10A breast cells | AID 624296 | actives 2.9% (n = 350,000) | Potency, µM (highest dose often 46.1 µM), usual class: activators | MCF 10A DNA re-replication, Hoechst nuclear intensity, 48 h; also: nearly all actives have a fitted effect of over 50% in size
ELG1 DNA repair: blocks ELG1-dependent DNA repair in HEK293T cells; actives 2.3% (n = 330,000); AID 504467; Potency, µM (doses to about 46.1 µM), usual class: inhibitors; HEK293T ELG1-luciferase reporter, luminescence, 16 h; DNA damage induced by 5-fluorouridine; also: nearly all actives have a fitted effect of over 55% in size
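Cells (2,000 per well) received 5-fluorouridine plus test compound or DMSO and were incubated 16 hr at 37 °C, 5% CO2. Luciferase activity was read by luminescence 30 min after ONE-Glo addition; signal suppression marked inhibition of damage-induced ELG1 function.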
Of the large screens only hits and unclear results are named; the others gave an inactive call; ! = not active in a repeat. Rows were chosen to be rich in hits. Some 8.1% of all compounds tested hit in one or more screens of this group. Calls follow the shape of the dose curve; as a rule, active = well fitted curve in the direction sought with a large enough effect; inconclusive = small, poorly fitted or top-dose-only effect, or another doubt; inactive = no such curve, though single readings can be large; an effect the other way counts as inactive or inconclusive.

COc1ccc(C(=O)CCNc2ccc3c(c2)OCCO3)cc1	SW480 rerep inconclusive, MCF10A rerep 23.1µM, ELG1 DNA repair inconclusive
CCC(C)(C)c1ccc(Oc2cccc(C(=O)O)c2)cc1	MCF10A rerep inconclusive, ELG1 DNA repair inconclusive
Cc1ccc2nc(/C(C#N)=C/c3ccc(O)c(O)c3)[nH]c2c1	KB-3-1 cytotox inconclusive, SW480 rerep 23µM, MCF10A rerep inconclusive, ELG1 DNA repair inconclusive
Cc1onc(-c2ccccc2)c1C(=O)Nc1cc(C(F)(F)F)ccc1N1CCOCC1	KB-V1 MDR tox 5.17µM, KB-3-1 cytotox 5.8µM, SW480 rerep 11.2µM, MCF10A rerep 5.01µM, ELG1 DNA repair inconclusive
CC(=O)C1(O)C(C)CC2C3CC=C4CC(O)CCC4(C)C3CCC21C (configuration not stated)	none (no result: ELG1 DNA repair)
COc1ccc(C(=O)Nc2nc3ccccc3s2)c(OC)c1	KB-V1 MDR tox 6.5µM, KB-3-1 cytotox 7.3µM, SW480 rerep inconclusive, MCF10A rerep inconclusive, ELG1 DNA repair 3.7µM
CC1(C)OC2CC3C4CCC5=CC(=O)CCC5(C)C4(F)C(O)CC3(C)C2(C(=O)CO)O1 (configuration not stated)	none (no result: ELG1 DNA repair)
CCOC(=O)C1=C(C)NC(c2cccs2)C(=O)N1 (configuration not stated)	SW480 rerep inconclusive
CCN1c2ccccc2-c2nc(SCC(=O)Nc3c(C)cc(C)cc3C)ncc2S1(=O)=O	KB-V1 MDR tox 4.61µM, KB-3-1 cytotox 10.3µM (no result: SW480 rerep, MCF10A rerep, ELG1 DNA repair)
CCc1ccc(/C=C2/Sc3ccccc3N(CC(=O)NCCCN3CCOCC3)C2=O)cc1	SW480 rerep inconclusive, MCF10A rerep inconclusive
CCN(C(=O)CSc1nc2n[nH]c(C)c2c(=N)n1-c1ccc(Cl)c(C)c1)c1cccc(C)c1	KB-V1 MDR tox inconclusive, KB-3-1 cytotox inconclusive, SW480 rerep inconclusive, MCF10A rerep 8.2µM, ELG1 DNA repair inconclusive
CC(C)(C)OC(=O)NCCc1nnc(S(=O)(=O)Cc2ccc(Cl)cc2Cl)o1	SW480 rerep inconclusive, MCF10A rerep 7.3µM
Cc1ccc(CNC(=O)c2ccc3c(=O)c(O)c(-c4ccc(C)cc4)[nH]c3c2)cc1	KB-V1 MDR tox inconclusive, KB-3-1 cytotox 4.6µM, SW480 rerep inconclusive, MCF10A rerep inconclusive
COc1ccc(C(=O)CC(=O)C(=O)NCCc2cccc(C)c2)cc1	KB-V1 MDR tox inconclusive, SW480 rerep inconclusive, MCF10A rerep 18.4µM
COc1ccc2nccc(/C=C/c3ccnc4ccc(OC)cc34)c2c1	SW480 rerep 23µM, MCF10A rerep 15µM
COc1ccc2[nH]c3c(N4CC(C)OC(C)C4)ncnc3c2c1 (configuration not stated)	ELG1 DNA repair inconclusive
CCCCCCCCCCCCCCCC[n+]1ccc(CC(O)c2c(C)[nH]c3ccccc23)c2ccccc21 (configuration not stated)	KB-V1 MDR tox 16µM, KB-3-1 cytotox 16µM (no result: SW480 rerep, MCF10A rerep, ELG1 DNA repair)
CCNc1nc(Cl)nc(N(NC(C)=O)C(C)CC)n1 (configuration not stated)	none
CC(Cc1ccc(O)c(O)c1)C(C)Cc1ccc(O)c(O)c1 (configuration not stated)	SW480 rerep 0.37µM!, MCF10A rerep inconclusive (no result: ELG1 DNA repair)
CCOC(=O)NNc1ccc2nonc2c1[N+](=O)[O-]	KB-3-1 cytotox inconclusive, SW480 rerep 23.1µM, ELG1 DNA repair inconclusive
CCOC(=O)CC1(C)NC(=O)c2c(C)sc(C(=O)OCC)c2N1 (configuration not stated)	KB-V1 MDR tox 16µM
NC(=O)C1CCN(c2ncnc3c2c(-c2ccccc2)cn3-c2ccccc2)CC1	KB-V1 MDR tox inconclusive, ELG1 DNA repair 16.4µM
COC(=O)c1sccc1NC(=O)c1ccccc1F	none
N#CC1=C(C2CC2)CC(c2ccccc2)C(C#N)=C1N (configuration not stated)	KB-V1 MDR tox 23.1µM, ELG1 DNA repair inconclusive
Cc1nc2sccn2c(=O)c1S(=O)(=O)N1CCN(c2ccccc2)CC1	none
Cc1nnsc1C(=O)Nc1ccc(S(=O)(=O)N2CCCCC2)cc1	ELG1 DNA repair 12µM
CCOC(=O)O[C@]1(C(=O)COC(=O)CC)CC[C@H]2[C@@H]3CCC4=CC(=O)C=C[C@]4(C)[C@H]3[C@@H](O)C[C@@]21C	none
CCN(C(=O)C(C)Sc1nnc(-c2ccncc2)n1C)C1CCCCC1 (configuration not stated)	KB-V1 MDR tox 16µM
COc1ccccc1CCNC(=O)c1c(N)[nH]c(C(=O)c2ccccc2)c1-c1ccc(Br)cc1	KB-V1 MDR tox 14.6µM, KB-3-1 cytotox inconclusive (no result: SW480 rerep, MCF10A rerep, ELG1 DNA repair)
COc1ccc(CN2CCN(Cc3ccccc3)C(CCO)C2)cc1OC (configuration not stated)	none
COc1cccc(NC(=O)Nc2cc(Cl)ccc2C)c1	KB-V1 MDR tox inconclusive
Cc1ccc(S(=O)(=O)c2nc(S(C)(=O)=O)sc2N2CCCCCC2)cc1	KB-V1 MDR tox 6.5µM
O=C(O)C1CC=CCC1C(=O)N1CCN(c2nc(-c3ccccc3)c3ccccc3n2)CC1 (configuration not stated)	SW480 rerep inconclusive, MCF10A rerep 9.2µM
CCCC(=O)Nc1ccc(C(=O)NN2C(=O)c3ccccc3C2=O)cc1	ELG1 DNA repair inconclusive
COc1ccccc1N1CCN(Cc2cc(Br)c(O)c3ncccc23)CC1	KB-V1 MDR tox inconclusive, KB-3-1 cytotox inconclusive, SW480 rerep 5.2µM, MCF10A rerep inconclusive, ELG1 DNA repair inconclusive
O=C(NC(=O)c1cnccc1C(F)(F)F)Nc1ccccc1	SW480 rerep inconclusive
O=C(CSc1cc(Cl)ccc1Cl)NC1CCCc2ccccc21 (configuration not stated)	SW480 rerep inconclusive, MCF10A rerep inconclusive
Cc1ccc(CSCC(=O)Nc2ccc(N3CCOCC3)cc2N2CCOCC2)cc1	KB-V1 MDR tox inconclusive
O=C(CN1C(=O)/C(=C/c2ccc(C(F)(F)F)cc2)Sc2ccccc21)NCCCN1CCOCC1	SW480 rerep inconclusive, MCF10A rerep 21µM, ELG1 DNA repair inconclusive
Cc1ccc2nc(CSc3nc(C)cc(C)c3C#N)[nH]c2c1	SW480 rerep 4.6µM, MCF10A rerep 1.8µM, ELG1 DNA repair inconclusive
CCc1ccccc1NC(=O)Nc1c(C)n(C)n(-c2ccccc2)c1=O	KB-V1 MDR tox inconclusive
CCN(C(=O)C1CCCN(S(=O)(=O)c2c(C)noc2/C=C/N(C)C)C1)c1cccc(C)c1 (configuration not stated)	none (no result: SW480 rerep, MCF10A rerep, ELG1 DNA repair)
CC1CN(C(=O)CSc2nc(-c3ccc(F)cc3)cs2)CC(C)O1 (configuration not stated)	none
Cc1nc2c(C)c(C)c(C)c(C)c2nc1C	MCF10A rerep inconclusive
O=C(CCNC(=O)c1ccccc1Cl)Nc1ccncc1	none
O=c1c2ccccc2sn1-c1ccc(F)cc1	SW480 rerep inconclusive, MCF10A rerep inconclusive
O=C(C(c1ccccc1)c1ccccc1)N1CCN(Cc2ccc(Br)cc2)CC1	MCF10A rerep inconclusive
CS(=O)(=O)c1ccc(N)c(SSc2cc(S(C)(=O)=O)ccc2N)c1	MCF10A rerep 3.7µM
